Outcome and AC50 data for 9 compounds are collected here from PubChem BioAssay (EPA / NIEHS).

For orientation: AC50 means the midpoint of the concentration-response curve, whichever way the signal moves.

Where “and” joins values, the source holds several entries; their conditions need not be identical. Equal entries are not always repeated. Records with an inconclusive call do not appear. More than one record can exist for a structure, and the calls need not agree. Calls of active or inactive are those of the source. The calls were made as follows, unless noted: active = hit-call score of the fitted dose curve at least 0.9, where 1 is the maximum; inactive = score below 0.9.

Assay [1] is described as follows: Tanguay_ZF_120hpf_DP24: Oregon State University Tanguay Lab 24 Hour Post-fertilization zebrafish Assay for Delayed Development (AID 2284390). The procedure, abridged:
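Scored at 24 hpf as a binary present/absent call of delayed development by brightfield, with dead embryos not assessed. Embryos (5D wild type, chorion removed with pronase at 4 hpf) dosed statically from 6 hpf at 28 C in 0.64% DMSO.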

Assay [2] is described as follows: Tanguay_ZF_120hpf_CRAN: Oregon State University Tanguay Lab 120 Hour Post-fertilization zebrafish Assay for Craniofacial Malformation (AID 2284397). The gist of the method:
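Scoring of craniofacial malformation as a binary endpoint was done at 120 hpf by brightfield microscopy and was not done in dead embryos. Exposure was static, starting at 6 hpf, in dechorionated wild-type embryos held singly at 28C with 0.64% DMSO final.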

Assay [3] in a line: Tanguay_ZF_120hpf_AXIS: Oregon State University Tanguay Lab 120 Hour Post-fertilization zebrafish Assay for Axial Malformation (AID 2284398). The gist of the method:
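Scoring was binary (present or absent) for body-axis defects, judged by brightfield imaging at 120 hpf in surviving larvae. Exposure was static at 28C from 6 hpf in chorion-free 5D wild-type embryos, with 0.64% DMSO vehicle.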

Assay [4] can be described thus: Tanguay_ZF_120hpf_MORT: Oregon State University Tanguay Lab 120 Hour Post-fertilization zebrafish Assay for Mortality (AID 2284399). The procedure, abridged:
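Mortality, recorded present/absent via brightfield imaging at 24 and 120 hpf, in 5D zebrafish embryos exposed statically from 6 hpf after pronase chorion removal. Exposure at 28C, 0.64% DMSO vehicle, DMSO baseline.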

The nature of assay [5]: Tanguay_ZF_120hpf_EDEM: Oregon State University Tanguay Lab 120 Hour Post-fertilization zebrafish Assay for Edema Malformation (AID 2284400). The gist of the method: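 Edema recorded as a binary endpoint under brightfield at 120 hpf, excluding embryos that died. Exposure was static, sealed, 28C, from 6 hpf in dechorionated wild-type larvae, final DMSO 0.64%, DMSO as baseline.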

Assay [6] can be described thus: Tanguay_ZF_120hpf_MUSC: Oregon State University Tanguay Lab 120 Hour Post-fertilization zebrafish Assay for Muscle Malformation (AID 2284401). The procedure, abridged:
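Scored as a binary brightfield endpoint at 120 hpf, fitted versus DMSO. Single dechorionated wild-type (Tropical 5D) zebrafish embryos per well, statically exposed at 28C from 6 hpf onward with final DMSO 0.64%.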

Assay [7] can be described thus: Tanguay_ZF_120hpf_BRN: Oregon State University Tanguay Lab 120 Hour Post-fertilization zebrafish Assay for Brain Region Malformation (AID 2284402). The gist of the method: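 Binary brightfield scoring of brain malformation at 120 hpf in 5D wild-type larvae, chorion removed with pronase at 4 hpf. Static exposure began at 6 hpf, 28C, sealed plates, DMSO 0.64% (vol/vol) as vehicle baseline.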

A short description of assay [8]: Tanguay_ZF_120hpf_TCHR: Oregon State University Tanguay Lab 120 Hour Post-fertilization zebrafish Assay for Touch Responsive (AID 2284403). The procedure, abridged: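 Binary touch-response calls are made at 120 hpf in 5D wild-type zebrafish larvae. These larvae were dechorionated with pronase and exposed singly from 6 hpf in sealed, dark plates at 28 °C with 0.64% DMSO final; dead embryos are excluded.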

Assay [9] can be described thus: Tanguay_ZF_120hpf_ANY: Oregon State University Tanguay Lab 120 Hour Post-fertilization zebrafish Assay for Any Mortality and Malformation (AID 2284404). The procedure, abridged:
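Dechorionated Tropical 5D wild-type embryos, one per well from 6 hpf, static exposure in sealed, dark plates at 28C until 120 hpf, 0.64% DMSO final. Brightfield scoring of mortality and malformations as binary presence/absence, pooling 13 morphology endpoints.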

Assay [10] is described as follows: CCTE_Padilla_ZF_Score.Craniofacial: CCTE's 144 Hour Post-fertilization zebrafish Assay Score for Craniofacial Malformation, Padilla Lab (AID 2284405). The gist of the method: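 Craniofacial defects were scored at 6 dpf by two blinded observers using stereomicroscopy. Exposure of wild-type embryos began at 6–8 hpf in sealed wells of 10% Hanks' solution at 26C, with chemical removed by rinsing at 5 dpf.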

Assay [11] in a line: CCTE_Padilla_ZF_Score.Edema: CCTE's 144 Hour Post-fertilization zebrafish Assay Score for Edema Malformation, Padilla Lab (AID 2284406). The gist of the method: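 Edema scored at 6 dpf by two blinded observers under a stereo microscope, in single outbred wild-type larvae exposed from 6-8 hpf in sealed wells (Hanks', 26C, 14:10 h light) and chemical-free after a 5 dpf rinse.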

Assay [12] in a line: CCTE_Padilla_ZF_Score.Spine: CCTE's 144 Hour Post-fertilization zebrafish Assay Score for Spine Malformation, Padilla Lab (AID 2284407). The gist of the method: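 Spine malformation scored at 6 dpf by two independent blinded observers under stereomicroscope, after static sealed exposure from 6–8 hpf at 26C in Hanks' solution with rinse on 5 dpf. Positive-direction fit against DMSO control.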

Assay [13] is described as follows: CCTE_Padilla_ZF_Score.Swim_bladder: CCTE's 144 Hour Post-fertilization zebrafish Assay Score for Swim Bladder Malformation, Padilla Lab (AID 2284408). The procedure, abridged:
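Swim bladder inflation scored at 6 dpf by two blinded observers under a stereo microscope. Exposure ran from 6–8 hpf in sealed wells of 10% Hanks' at 26C, with rinsing at 5 dpf; DMSO served as baseline.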

The nature of assay [14]: CCTE_Padilla_ZF_Score.Position: CCTE's 144 Hour Post-fertilization zebrafish Assay Score for Position, Padilla Lab (AID 2284409). The procedure, abridged:
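Wild-type zebrafish embryos (with chorions) exposed singly from 6–8 hpf in sealed wells of Hanks' solution at 26C, rinsed at 5 dpf. At 6 dpf, blinded assessors scored abnormal water-column position by brightfield stereomicroscopy, relative to DMSO.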

The nature of assay [15]: CCTE_Padilla_ZF_Score.Living: CCTE's 144 Hour Post-fertilization zebrafish Assay Score for Viability, Padilla Lab (AID 2284410).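 Also: larval death at 6 dpf judged by absent heartbeat or coagulation.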 The procedure, abridged:
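Mortality at 6 dpf, judged as absent heartbeat or coagulation by two blinded observers, after sealed static exposure beginning at 6–8 hpf at 26C. Larvae were rinsed free of chemical at 5 dpf, and activity was fitted relative to DMSO.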

A short description of assay [16]: CCTE_Padilla_ZF_Score.General: CCTE's 144 Hour Post-fertilization zebrafish Assay Score for General Malformation, Padilla Lab (AID 2284411). The procedure, abridged:
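Malformation, death and hatching were scored at 6 dpf by two blinded observers under a stereo microscope. Embryos were dosed singly from 6-8 hpf in sealed plates of 10% Hanks' at 26C and rinsed on 5 dpf; DMSO baseline.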

Assay [17] can be described thus: CCTE_Padilla_ZF_Score.Tail: CCTE's 144 Hour Post-fertilization zebrafish Assay Score for Tail Malformation, Padilla Lab (AID 2284414). The gist of the method: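 Tail malformations were scored at 6 dpf by two blinded assessors under a stereo microscope. Chorionated embryos had been exposed from 6-8 hpf in sealed wells of 10% Hanks' at 26 C, then rinsed free of chemical at 5 dpf.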

A short description of assay [18]: CCTE_Padilla_ZF_Score.Blood_pooling: CCTE's 144 Hour Post-fertilization zebrafish Assay Score for Blood Pooling, Padilla Lab (AID 2284415). The procedure, abridged:
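Blood pooling was scored at 6 dpf under a stereo microscope by two blinded assessors, fitted upward against DMSO. Single embryos were dosed at 6–8 hpf in 10% Hanks', kept sealed at 26C (14:10 h cycle) and rinsed at 5 dpf.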

Assay [19] concerns SRY-box transcription factor 2 (SOX2) Protein Expression, Deisenroth Lab, SOX2 (gene 6657). Put plainly: CCTE_Deisenroth_DEVTOX-GLR_Endo_SOX2: CCTE's DevTox GLR-Endo Assay Evaluation of SRY-box transcription factor 2 (SOX2) Protein Expression, Deisenroth Lab (AID 2284412; active = hit-call score of the fitted dose curve at least 0.9, where 1 is the maximum). The gist of the method:
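Endpoint is percent SOX2-positive cells (SOX2+ count/total cells) minus 0.2% DMSO control, from high-content imaging of fixed, nuclear-stained RUES2-GLR cells. Dosing twice at 24 h intervals over 48 h differentiation, 1 nM–200 uM in 10 points.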

Assay [20] has as its system SRY-box transcription factor 17 (SOX17) Protein Expression, Deisenroth Lab, SOX17 (gene 64321). Put plainly: CCTE_Deisenroth_DEVTOX-GLR_Endo_SOX17: CCTE's DevTox GLR-Endo Assay Evaluation of SRY-box transcription factor 17 (SOX17) Protein Expression, Deisenroth Lab (AID 2284413). The procedure, abridged:
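RUES2-GLR human pluripotent cells were seeded 24 h, then differentiated toward endoderm for 48 h with two chemical exposures 24 h apart (10-point series, 1 nM - 200 uM). Nuclei-stained fixed cells were imaged; endpoint is percent change in SOX17+ cells versus 0.2% DMSO.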

For the compound `O=C(O)C(F)(F)C(F)(F)C(F)(F)C(F)(F)C(F)(F)C(F)(F)C(F)(F)C(F)(F)C(F)(F)F`, the call in assay [1], in [3], in [4], in assay [5], in assay [6] and in assay [7] was inactive. The outcome in [8], in assay [10], in assay [11], in assay [12], in assay [14] and in assay [17] was inactive. The call in assay [18] was inactive. Further, the AC50 is 19.5 µM (active) in assay [2]; 8.9 µM (active) in assay [9]; 11.5 µM (active) in [13]; 17.5 µM (active) in assay [15]; 11.5 µM (active) in [16].
`O=S(=O)(O)C(F)(F)C(F)(F)C(F)(F)C(F)(F)C(F)(F)C(F)(F)F`: the compound was classed as inactive in assay [1], in assay [2], in [3], in [4], in assay [5] and in assay [6]. Further, the result in [7], in [8], in [10], in [11], in [12] and in assay [13] was inactive. The compound was classed as inactive in [14], in assay [15], in assay [16], in [17] and in assay [18]. For the same compound, the AC50 in assay [2] was 85.1 µM (active); in [3], 84.8 µM (active); in assay [5], 85.1 µM (active); in assay [6] it was 84.8 µM (active); in [7] it was 81.8 µM (active); in [8], 84.8 µM (active). In addition, the AC50 in [9] was 85.1 µM (active) and 71.3 µM (active); in assay [10], 81.3 µM (active); in [11] it was 29.6 µM (active); in [13], 38.9 µM (active); in assay [14] it was 87.5 µM (active); in [15] it was 88.7 µM (active). The AC50 in assay [16] is 83.7 µM (active).
For the compound `NS(=O)(=O)C(F)(F)C(F)(F)C(F)(F)C(F)(F)C(F)(F)C(F)(F)C(F)(F)C(F)(F)F`, the AC50 was 16.4 µM (active) in assay [1]; 3.27 µM (active) in [2]; 5.51 µM (active) in [4]; 2.59 µM (active) in assay [9]; 0.582 µM (active) in [11]; 0.321 µM (active) in assay [13]. In addition, the AC50 in assay [15] is 1.76 µM (active); in [16] it was 0.453 µM (active). Moreover, the call in assay [3], in assay [5], in assay [6], in assay [7], in assay [8] and in assay [10] was inactive. Also, the result in [12], in assay [14], in assay [17] and in assay [18] was inactive.
In the case of `O=S(=O)(O)C(F)(F)C(F)(F)C(F)(F)C(F)(F)F`, the compound was called inactive in assay [1], in assay [2], in assay [3], in assay [4], in assay [5] and in assay [6]. Further, the outcome in [7], in assay [8], in assay [9], in [10], in [11] and in assay [12] was inactive. Besides, the call in assay [13], in assay [14], in assay [15], in assay [16], in [17] and in [18] was inactive.
For `Oc1c(Cl)c(Cl)c(Cl)c(Cl)c1Cl`, in [16], the AC50 was 0.681 µM (active).
On to `O=C(O)C(F)(F)C(F)(F)C(F)(F)C(F)(F)C(F)(F)F`, for which the compound was called inactive in assay [1], in assay [2], in [3], in assay [4], in [5] and in assay [6]. Further, the outcome in assay [7], in [8], in assay [9], in [10], in [11] and in assay [12] was inactive. The result in [13], in assay [14], in [15], in assay [16], in assay [17] and in assay [18] was inactive.
As to `C=CC(N)=O`, the outcome in [19] and in [20] was inactive.
`O=C(O)C(F)(F)C(F)(F)C(F)(F)C(F)(F)C(F)(F)C(F)(F)C(F)(F)C(F)(F)F`: the outcome in assay [1], in assay [2], in [3], in [4], in [5] and in assay [6] was inactive. The compound was classed as inactive in [7], in assay [8], in assay [9], in assay [10], in [12] and in assay [17]. Moreover, the result in assay [18] was inactive. In addition, the AC50 was 30.6 µM (active) in assay [11]; 30 µM (active) in assay [13]; 88.1 µM (active) in assay [14]; 81.2 µM (active) in [15]; 31.2 µM (active) in [16].
As to `CC1=C2C[C@H]3[C@@H](CC=C4C[C@@H](O)CC[C@@]43C)[C@@H]2CC[C@]12O[C@@H]1C[C@H](C)CN[C@H]1[C@H]2C`, the compound was classed as inactive in assay [20].
